Our source for the Potency values is PubChem BioAssay AID1347043 (National Center for Advancing Translational Sciences (NCATS), 2019).

The structures appear in SMILES notation. Hit rate of the full screen: of about 76,000 compounds, about 1,900 (2.5%) were called active. A call without a number means that no potency is given here. Not shown: some 5% with an inconclusive outcome. Calls come from the whole dose curve; as a rule, active = well fitted inhibition curve with a large enough effect; inconclusive = small, poorly fitted or top-dose-only effect; inactive = flat fitted curve, though single readings scatter. The full list was thinned out, with actives kept by preference.
Potency is the fitted concentration of half-maximal effect.

In this assay the target is Luciferin 4-monooxygenase (Photinus pyralis) (UniProt P08659). Put plainly: Firefly luciferase inhibition profiling of diverse chemical library using quantitative high-throughput screening. Note: nearly all actives have a fitted effect of over 65% in size. The following applies: purified P. pyralis luciferase, luminescence, biochemical; series mostly up to 115 µM. Summed up: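 Cell-free enzyme assay, 10nM P. pyralis luciferase, luciferin and ATP each at 10uM. Inhibition profiled over a 6-point titration, read as luminescence.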
Sequence of Luciferin 4-monooxygenase (Photinus pyralis) (P08659 whole entry, looked up): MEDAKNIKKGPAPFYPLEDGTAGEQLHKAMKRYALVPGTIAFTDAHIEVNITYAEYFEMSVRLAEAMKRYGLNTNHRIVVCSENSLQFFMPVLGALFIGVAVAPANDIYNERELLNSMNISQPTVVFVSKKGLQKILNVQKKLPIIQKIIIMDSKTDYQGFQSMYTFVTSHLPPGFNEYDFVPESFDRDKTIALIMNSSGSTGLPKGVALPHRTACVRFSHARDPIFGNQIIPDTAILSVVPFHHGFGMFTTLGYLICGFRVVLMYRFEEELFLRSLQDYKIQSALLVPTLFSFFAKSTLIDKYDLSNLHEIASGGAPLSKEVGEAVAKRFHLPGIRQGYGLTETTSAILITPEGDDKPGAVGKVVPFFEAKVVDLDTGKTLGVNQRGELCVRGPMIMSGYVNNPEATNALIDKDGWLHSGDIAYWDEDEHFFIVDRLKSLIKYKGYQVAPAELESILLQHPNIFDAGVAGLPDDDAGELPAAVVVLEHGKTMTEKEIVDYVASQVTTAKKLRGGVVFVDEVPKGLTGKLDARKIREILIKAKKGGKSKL
For the compound `COc1cccc(-c2ccc(F)c(C(N)=O)c2)c1OC`, the Potency result is “inactive”. For the compound `CC(C)(C)c1ccc(N2C(=O)[C@@H]3C[C@@H](NC(=O)[C@@H](O)c4ccccc4)CCN3C2=O)cc1`, the Potency was 35.5 µM (active). Under `Cc1cc(C(=O)N2CC[C@H](NC(=O)c3cnccn3)C[C@H]2C(=O)N[C@H](Cc2ccccc2)C(N)=O)n(C)n1` stands “inactive”; under `CSCCNC(=O)c1coc(CN2CCN(C/C=C/c3ccccc3)CC2)n1`, “inactive”; under `Cn1cccc1CN1CCC(N2CCC[S+]2(=O)[O-])CC1`, “inactive”. In the case of `CN(C)c1ccc(CN2CCC3(CC(Cc4ccccc4)=NO3)C2)cc1` (centres undefined), the Potency result is “inactive”.

Regarding `COc1ccc2[nH]c(C(=O)N[C@@H]3CN(S(C)(=O)=O)C[C@H]3CN(C)C)cc2c1`, the Potency entry was “inactive”. Consider `O=C1NC2(CCN(Cc3ccccc3)C2)OCc2ccccc21` (centres undefined), for which the Potency entry is “inactive”. On to `COc1ccc(C(=O)N2CCC3(CC2)CC(OC)CCO3)cc1OC` (centres undefined), for which the Potency entry is “inactive”. Under `O=C(NCc1nnc2c(-c3nc(C4CC4)no3)cccn12)c1cccnc1` stands “inactive”; under `COc1ccc(C(=O)NCC(=O)N2CCCCCCNC(=O)CC2c2ccccc2)cn1` (centres undefined), “inactive”; under `O=C(Nc1ccc(F)cc1)[C@@H]1C[C@@H](c2ccc(F)cc2)N([S+](=O)([O-])c2ccccc2)C1`, “inactive”. To `CC(C)CN1CCN(C2CCOC3(CCN(C(=O)C4CCCC4)CC3)C2)CC1` (centres undefined) belongs “inactive”; to `O=C(NCC1CN(Cc2ccccc2)CC12CN(c1ccccc1)C2)Nc1ccccc1` (centres undefined), “inactive”; to `CCN1c2cc(C(=O)Nc3ccccc3)ccc2C(=O)N2CCCC21` (centres undefined), “inactive”.

`O=C(NC1CC1)c1ccc2c(c1)C1(CCN(CC3CC3)C1)CN2Cc1ccccc1` (centres undefined): the Potency entry is “inactive”.

As to `CCN1c2cc(C(=O)Nc3ccc(F)c(C)c3)ccc2C(=O)N2CCCCC21` (centres undefined), the Potency entry is “inactive”. `COc1ccc(C(=O)NCCC2CCN(C(=O)Nc3cc(F)ccc3F)CC2)cc1`: the Potency was 25.1 µM (active). Under `COc1ccc(C(=O)NCc2nnc3ccc(-c4ccc(C)cc4)nn23)cc1F` stands “inactive”; under `Cc1ccc(CNC(=O)c2ccc3c(c2)N(C)C2CCCCN2C3=O)cc1C` (centres undefined), “inactive”; under `Cc1ccc(CS(=O)(=O)N2CCC(C3CCNC3)CC2)cc1C` (centres undefined), “inactive”.

With `Cc1nn2c(c1-c1ccccc1C(C)C)N(C(=O)c1cccc(C#N)c1)CCC2`, the Potency result is “inactive”. To `COc1ccccc1Nc1cnc2ccc(-c3ccc(OC)c(OC)c3)nn12` belongs “inactive”; to `COc1ccc(-c2ncc3c(n2)OCCN(Cc2ccccc2)C3=O)cn1`, 15.8 µM (active).

On to `CC(=O)N1CCc2[nH]cnc2C12CCN(C(=O)C(C)Oc1ccccc1)CC2` (centres undefined), for which the Potency result is “inactive”.

For the compound `c1cc(-c2nc3ccncc3[nH]2)ccn1`, the Potency entry was “inactive”. Under `CN(C)C[C@@H]1CN(Cc2ccccn2)C[C@H]1NC(=O)c1ccc2cc[nH]c2c1` stands “inactive”; under `O[C@H]1CC[C@@H](Cc2cc(-c3ccccc3)on2)O[C@@H]1CNCc1ccccc1`, “inactive”; under `COc1ccc(CNC(=O)C[C@@H]2CCNC[C@@H]2Cc2cc(-c3ccc(C(C)(C)C)cc3)on2)cc1OC`, “inactive”.

As for `COC(=O)[C@@H]1Cc2c([nH]c3ccccc23)[C@H]2C[C@@H](NCCN3CCOCC3)C[C@@H](c3ccccc3)N21`, the Potency result is “inactive”.

In the case of `Cc1nn(CCC#N)c(C)c1[C@@H]1C=C[C@@H](NS(=O)(=O)c2ccccc2)C1`, the Potency entry is “inactive”.

With `CCCn1c(C)cnc1CC1CCN(C(=O)CCOC)CC1`, the Potency result was “inactive”. Under `O=C(C1CC1)N1CCCC(c2noc(COc3ccccc3F)n2)C1` (centres undefined) stands 35.5 µM (active); under `CCn1cnnc1CC1CCN(C(=O)C2CCN(Cc3nc(-c4cccc(C)c4)oc3C)CC2)CC1`, “inactive”; under `Cc1cccc(NC(=O)C2CC(=O)N(c3n[nH]c4ccccc34)C2)n1` (centres undefined), “inactive”. For the compound `CCn1ncc(N2CCC(NC(=O)C(C)c3ccccc3)CC2)cc1=O` (centres undefined), the Potency result is “inactive”. Under `Cc1noc(-c2cccc(OC3CN(C(=O)NCCc4ccccc4)C3)c2)n1` stands “inactive”.

As for `Cc1ccc(-c2ccc3nnc(CNC(=O)c4ccccn4)n3n2)cc1`, the Potency result was “inactive”. As for `CCN(CC)CC[C@H]1CN(C(=O)c2ccc(N(C)C)cc2)CC[C@H]1CC(=O)O`, the Potency entry was “inactive”. To `CC(C)CC(=O)N1CCC(c2noc(-c3cnccn3)n2)C1` (centres undefined) belongs “inactive”; to `COc1ccc(NC(=O)Cn2c(C)ccc(NS(=O)(=O)c3ccccc3)c2=O)cc1`, “inactive”; to `O=C(c1ccc2c(c1)OCO2)N1CCCC2(CN[S+](=O)([O-])c3ccccc3N2)C1` (centres undefined), “inactive”. To `Cc1ccc(C2Cn3nnc(C(=O)N4CCC(C(=O)Nc5ccc(Cl)cc5)CC4)c3CO2)cc1` (centres undefined) belongs 15.8 µM (active); to `Cc1nn(-c2ccc(C(C)C)cc2)c(C)c1[C@@H]1C=C[C@@H](NC(=S)NCC(C)C)C1`, 7.08 µM (active); to `OCc1cccc(-c2cc3c(cn2)CN(Cc2ccccc2)CCN3)c1`, 14.1 µM (active). Turning to `CCN1C(=O)CCN(C(=O)CCc2ccc(OC)cc2)CC12CCOCC2`, the Potency entry is “inactive”. Under `CC(C)CCN1CCC2(CC1)CC(=O)c1ccc(Cl)cc1O2` stands 44.7 µM (active); under `CN(C)C(C(=O)N1CCC(OCc2cccnc2)CC1)c1cccc(F)c1` (centres undefined), “inactive”. As for `COCCNC(=O)[C@@H]1C[C@H](Oc2cccnc2)CN1C(=O)c1ccc(OC)nc1OC`, the Potency entry was “inactive”. As for `c1ccc(CNC[C@H]2Cn3cc(-c4ccccc4)nc3CO2)cc1`, the Potency was 63.1 µM (active). Under `COCC1CN(C(=O)c2cc(C)n(C)n2)CC12CCNCC2` (centres undefined) stands “inactive”. With `CSCc1ccc(C(=O)N[C@H]2[C@@H]3CCO[C@@H]3[C@@H]2C2CCCC2)o1`, the Potency result was “inactive”. With `CC(C)NC(=O)C1COC2(CCN(C(=O)c3ccccc3Cl)CC2)N1C(=O)c1ccccc1` (centres undefined), the Potency result is “inactive”. To `CC(C)COc1cc(=O)n2c(c1C(=O)NCCCN1CCOCC1)CCCCC2` belongs “inactive”; to `CN1c2cc(C(=O)N3CCC(C(N)=O)CC3)ccc2C(=O)N2CCCCC21` (centres undefined), “inactive”; to `COCc1nncn1C1CCN(C(=O)c2ccccc2F)CC1`, “inactive”. Turning to `Cc1ccsc1C(=O)NCC1Cn2cccc2C(=O)N1Cc1ccccc1` (centres undefined), the Potency result was “inactive”. Under `COc1cc(-c2noc(-c3nc(-c4ccc5c(c4)OCO5)no3)n2)cc(OC)c1OC` stands “inactive”; under `O=C(NCc1cccs1)c1ccc2c(c1)OCCN(c1ccccc1)C2`, “inactive”; under `O=C(NCc1ccccc1C(F)(F)F)c1cc2n(n1)CC(c1ccc3c(c1)OCO3)OC2` (centres undefined), “inactive”. Regarding `Cc1nc(-c2ccc(F)cc2)n(Cc2cccc(Cl)c2)c(=O)c1CCO`, the Potency entry was “inactive”. Regarding `COc1ccc(-c2cc(N3CCCC(NC(=O)c4ccsc4)C3)n[nH]2)cc1` (centres undefined), the Potency was 14.1 µM (active). With `CCCNc1cc(N2CCC(CCC(=O)Nc3ccc(C)cc3)CC2)ncn1`, the Potency was 28.2 µM (active). As for `O=C(c1ccc2nc(-c3ccc(F)cc3)cn2c1)N1CCSCC1`, the Potency result is “inactive”.
